Experimental data reported in PubChem BioAssay AID1345085 (National Center for Advancing Translational Sciences (NCATS), 2018).
Results filed as inconclusive are left out. The source made the active and inactive calls. Calls follow the shape of the dose curve; as a rule, active = well fitted cell-killing curve with a large enough effect; inconclusive = small, poorly fitted or top-dose-only effect, or effect the other way; inactive = no such curve, though single readings can be large or run the other way.

System: Tov-21-G
Assay: Confirmatory qHTS for gynecologic anti-cancer compounds from libraries of approved drugs and bioactive compounds; also: nearly all actives have a fitted effect of over 55% in size
Conditions: gynecologic cancer cell panel viability, ATPlite luminescence, 48 h; series mostly up to 57.7 µM
Method in brief: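 1,000 cells/well; 16 h pre-incubation 37 C, 5% CO2; pin-transferred cpd in DMSO, 11 conc (1:3), 57.5 uM–0.977 nM; 48 h; ATPlite, 15 min RT; luminescence → IC50.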
Potency is read from the fitted curve at half-maximal effect.

| Structure (SMILES) | Potency |
| --- | --- |
| COC(C)(C)CCn1nc(Nc2c(C)cccc2C)c2cnc(Nc3ccc(OCCN4CCCC4)c(F)c3)nc21 | 1.37 µM (active) |
| CN1CCCC(n2nc(Cc3ccc(Cl)cc3)c3ccccc3c2=O)CC1 (configuration not stated) | 30.6 µM (active) |
| CN1CCN(CCOc2cc(OC3CCOCC3)c3c(Nc4c(Cl)ccc5c4OCO5)ncnc3c2)CC1 | 0.243 µM (active) |
| COc1cccc2c1C(=O)c1c(O)c3c(c(O)c1C2=O)C[C@@](O)(C(=O)CO)C[C@@H]3O[C@H]1C[C@H](N)[C@H](O)[C@H](C)O1 | 2.43 µM (active) |
| CC(C)C[C@H](NC(=O)[C@@H](NC(=O)c1cccc(-c2ccccc2)n1)[C@@H](C)O)B(O)O | 1.72 µM (active) |
| CCCCc1nc2cc(/C=C/C(=O)NO)ccc2n1CCN(CC)CC | 3.06 µM (active) |
| NS(=O)(=O)OC[C@@H]1C[C@@H](n2ccc3c(N[C@H]4CCc5ccccc54)ncnc32)C[C@@H]1O | 1.72 µM (active) |
| CNC(=O)c1ccccc1Nc1nc(Nc2ccc(N3CCOCC3)cc2OC)ncc1Cl | 3.85 µM (active) |
| CN(C)C/C=C/C(=O)Nc1cc2c(Nc3ccc(F)c(Cl)c3)ncnc2cc1OC1CCOC1 (configuration not stated) | 3.43 µM (active) |
| CC(Oc1cc(-n2cnc3ccc(CN4CCN(C)CC4)cc32)sc1C(N)=O)c1ccccc1C(F)(F)F (configuration not stated) | 27.3 µM (active) |
| NC1(c2ccc(-c3nc4ccn5c(=O)[nH]nc5c4cc3-c3ccccc3)cc2)CCC1 | inactive |
| O=c1cc(CN2CCOCC2)occ1OCCCCCSc1ccnc2cc(C(F)(F)F)ccc12 | inactive |
| CCN(CC)CCCC(C)Nc1c2ccc(Cl)cc2nc2ccc(OC)cc12 (configuration not stated) | 30.6 µM (active) |
| CNc1nc(Nc2ccc(C(=O)N3CCOCC3)cc2OC)ncc1Cl | inactive |
| COc1cc(N2CCC(N3CCN(C)CC3)CC2)ccc1Nc1ncc(Cl)c(Nc2ccccc2S(=O)(=O)C(C)C)n1 | 6.11 µM (active) |
| OCCNC1CCCc2c1[nH]c1ccc(-c3ccccc3)cc21 (configuration not stated) | 27.3 µM (active) |

| Structure (SMILES) | Potency |
| --- | --- |
| COc1cc2nccc(Oc3ccc(NC(=O)Nc4cc(C)on4)c(Cl)c3)c2cc1OC | 19.3 µM (active) |
| COc1cc2c(cc1-c1c(C)noc1C)ncc1[nH]c(=O)n(C(C)c3ccccn3)c12 (configuration not stated) | 6.85 µM (active) |
| CCN(CC)CCNC(=O)c1c(C)[nH]c(/C=C2\C(=O)Nc3ccc(F)cc32)c1C | 11.2 µM (active) |
| CCS(=O)(=O)c1cccc(-c2cc(C(=O)NC3CCN(C)CC3)c(C)c3[nH]c4ncc(C)cc4c23)c1 | 1.5 µM (active) |
| CCc1cccc(CC)c1NC(=O)N1Cc2[nH]nc(NC(=O)c3ccc(N4CCN(C)CC4)cc3)c2C1 | 2.73 µM (active) |
| CCN1CCN(Cc2ccc(Nc3ncc(F)c(-c4cc(F)c5nc(C)n(C(C)C)c5c4)n3)nc2)CC1 | 2.73 µM (active) |
| O=C1N(c2ccccc2)c2ccccc2C1(Cc1ccncc1)Cc1ccncc1 | inactive |
| CC(C)C[C@H](NC(=O)[C@H](Cc1ccccc1)NC(=O)c1cnccn1)B(O)O | 0.0968 µM (active) |
| Cc1cc(CN2CCN(c3c(Br)cnc4nc(-c5ccc(N6CCN(C)CC6)cc5)[nH]c34)CC2)no1 | 24.3 µM (active) |
| CC(Oc1ccc2[nH]nc(/C=C/c3cnn(CCO)c3)c2c1)c1c(Cl)cncc1Cl (configuration not stated) | 6.11 µM (active) |
| NCCOc1cc(C(=O)Nc2cc(OCCN)c3ccccc3n2)nc(C(=O)Nc2cc(OCCN)c3ccccc3n2)c1 | 24.3 µM (active) |
| C=CC(=O)Nc1cccc(Oc2nc(Nc3ccc(N4CCN(C)CC4)cc3)ncc2Cl)c1 | 3.85 µM (active) |
| CCC(=O)N1CCN(c2ccc(-n3c(=O)ccc4cnc5ccc(-c6cnc7ccccc7c6)cc5c43)cc2C(F)(F)F)CC1 | 0.314 µM (active) |
| COc1ccc(-c2ccc3c(N4CCOCC4C)nc(N4CCOCC4C)nc3n2)cc1CO (configuration not stated) | inactive |
| Cc1ccn(-c2ccc(-c3ncco3)cc2)c(=O)c1-c1ccc2nc(N)ncc2c1 | 6.11 µM (active) |
| Nc1ccccc1NC(=O)c1ccc(CNc2nccc(-c3cccnc3)n2)cc1 | 2.43 µM (active) |
